Results published in PubChem BioAssay (NCATS).
“And” between values parts separate entries of the source, which are not always exact repeats. Identical values can stand only once. Records with an inconclusive call do not appear. The source made the active and inactive calls. Unless noted, the call rests on the fitted dose curve; in most records, active means well fitted curve in either direction with a large enough effect (not every such curve was filed as active); inconclusive means small, poorly fitted or top-dose-only effect, or another doubt; inactive means flat fitted curve, though single readings scatter.

How the values were obtained:
[1] = Stat Signaling Pathway (AID 446);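 further: ME-180 cervical cancer cells given 40 pM IL-6 alongside compound; SIE-controlled beta-lactamase reporter measured as 460/530 nm FRET emission ratio; on the % scale 0 is the no-effect control and ±100 the full control effect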
Summary of the method: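 Overnight-plated ME-180 cells bearing a STAT Inducible Element beta-lactamase reporter; 5 h co-exposure to compound and 40 pM IL-6; values normalized to 300 pM IL-6 and 125 nM JAK inhibitor controls.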

[2] = molecular target: Glucocorticoid receptor (Homo sapiens) (UniProt P04150); assay: GR-EFC Redistribution (AID 451; calls by dose curve; further: potency means the concentration at half of the fitted maximal effect); details: CHO-K1 GR-EFC translocation, beta-gal luminescence, 2 h
Chain of Glucocorticoid receptor (Homo sapiens) (P04150 whole entry, looked up, the tested form may be a part): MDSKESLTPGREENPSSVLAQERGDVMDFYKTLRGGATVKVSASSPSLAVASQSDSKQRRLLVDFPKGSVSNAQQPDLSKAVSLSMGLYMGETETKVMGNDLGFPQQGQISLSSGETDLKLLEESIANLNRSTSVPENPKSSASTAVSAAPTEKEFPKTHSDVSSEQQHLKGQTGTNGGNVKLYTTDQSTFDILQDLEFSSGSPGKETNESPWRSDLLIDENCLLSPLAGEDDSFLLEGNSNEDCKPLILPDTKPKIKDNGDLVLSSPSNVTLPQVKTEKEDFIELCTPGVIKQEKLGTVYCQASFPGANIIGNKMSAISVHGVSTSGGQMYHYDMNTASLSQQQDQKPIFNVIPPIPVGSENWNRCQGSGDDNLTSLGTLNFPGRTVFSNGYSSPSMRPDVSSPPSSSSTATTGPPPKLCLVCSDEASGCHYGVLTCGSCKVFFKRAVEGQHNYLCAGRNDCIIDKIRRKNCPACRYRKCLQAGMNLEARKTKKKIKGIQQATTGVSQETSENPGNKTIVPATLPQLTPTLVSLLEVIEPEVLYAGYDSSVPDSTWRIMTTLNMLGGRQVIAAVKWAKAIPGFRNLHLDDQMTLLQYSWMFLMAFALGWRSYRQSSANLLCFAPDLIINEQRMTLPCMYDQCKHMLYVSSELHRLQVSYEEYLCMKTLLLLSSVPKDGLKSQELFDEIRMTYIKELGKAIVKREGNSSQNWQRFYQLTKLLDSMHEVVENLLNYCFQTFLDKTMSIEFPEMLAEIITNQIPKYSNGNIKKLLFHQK
Summary of the method: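 Translocation of GR-ED fusion to nuclear EA restores b-gal, read by luminescence after 1 h room-temperature detection. Engineered CHO-K1 biosensor cells, 1,000/well, exposed 2 h at 37 C to titrations up to 46 uM final.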

[3] = molecular target: Mitogen-activated protein kinase 10 (Mus musculus) (UniProt Q61831); assay: JNK3 AlphaScreen Assay (AID 530);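 further: kinase came from lysate of stimulated human HepG2 cells; signal reports phosphorylation of biotinylated GST-cJun 1-79 at Ser73 with 10 µM ATP; on the % scale 0 is the no-effect control and ±100 the full control effect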
Summary of the method: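 qHTS titrations with 15 min compound pre-incubation before adding ATP (10 uM final). Read-out: AlphaScreen of Ser73-phosphorylated biotin-GST-cJun using HepG2 lysate JNK3 activated by IL-1β and TNFα.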

[4] = molecular target: Cytochrome P450 1A2 (Homo sapiens) (UniProt P05177); assay: p450-cyp1a2 (AID 410; calls by dose curve; further: potency means the concentration at half of the fitted maximal effect;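 on activity change, negative = inhibition: -100% = full effect of reference inhibitor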)
Chain of Cytochrome P450 1A2 (Homo sapiens) (P05177 whole entry, looked up): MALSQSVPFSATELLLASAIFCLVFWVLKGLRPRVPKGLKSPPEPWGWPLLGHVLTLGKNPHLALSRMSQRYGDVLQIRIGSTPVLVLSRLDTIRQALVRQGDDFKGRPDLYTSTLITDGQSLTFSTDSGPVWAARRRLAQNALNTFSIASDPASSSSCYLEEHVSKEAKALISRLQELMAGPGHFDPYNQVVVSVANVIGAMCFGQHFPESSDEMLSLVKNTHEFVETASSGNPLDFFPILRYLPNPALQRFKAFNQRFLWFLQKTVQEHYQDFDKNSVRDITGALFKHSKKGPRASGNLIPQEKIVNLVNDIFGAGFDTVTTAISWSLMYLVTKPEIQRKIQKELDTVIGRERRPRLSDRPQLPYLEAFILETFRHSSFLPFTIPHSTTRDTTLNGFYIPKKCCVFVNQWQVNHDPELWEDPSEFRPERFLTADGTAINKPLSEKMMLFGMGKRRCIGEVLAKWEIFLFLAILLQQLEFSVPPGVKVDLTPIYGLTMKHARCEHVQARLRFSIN
Summary of the method: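 Luminescent demethylation readout: Luciferin-ME (100uM, equal to Km) turned over by 20nM CYP1A2 for 60 min at room temperature after NADPH regeneration addition, following 10 min compound preincubation. Normalization used 57 uM furafylline as full inhibition.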

[5] = NFAT Signaling Pathway (AID 444); details: Jurkat NFAT-bla M1, carbachol, beta-lactamase ratio, 5 h;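 further: carbachol stimulus at about its EC50 of 1 µM final; on the % scale 0 is the no-effect control and ±100 the full control effect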
Summary of the method: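 Read-out: CCF4 FRET ratio (460 nm/530 nm) after 1 h RT dye loading, used for %activity and AC50 from titration series. Cells: Jurkat NFAT-β-lactamase/M1 line, treated with compound plus 1 uM carbachol for 5 h, 37 °C.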

[6] = AP1 Signaling Pathway (AID 357);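 further: ME-180 reporter cells stimulated with EGF at its EC50 level; on the % scale 0 is the no-effect control and ±100 the full control effect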
Summary of the method: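 AP-1-bla ME-180 cells, Opti-MEM + 0.5% dialyzed FBS, plated overnight 37 °C. Cpd titration + EC50 EGF, 5 h 37 °C. CCF4 2.5 h RT; ex 405, em 460/530 ratio → %activity, AC50.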

[7] = Cell Viability - BJ (AID 421; calls by dose curve;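 further: potency means the concentration at half of the fitted maximal effect; cells exposed to compound for 40 hours at 37 °C before readout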); details: BJ fibroblast viability, qHTS
Summary of the method: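 Quantitative HTS: ATP depletion in BJ cells after 40 hr compound exposure in complete culture medium, detected with CellTiter-Glo; AC50 from standard Hill fits.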

[8] = Cell Viability - Hek293 (AID 427;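 active means compounds whose dose-response curve shows a full or clear partial loss of cell viability, called from curve shape rather than a numeric limit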;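 further: potency means the concentration at half of the fitted maximal effect; cells exposed to compound for 40 hours at 37 °C before reading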); details: qHTS
Summary of the method: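 AC50 values derive from Hill-modelled concentration-response of ATP-based luminescence, normalized between DMSO-only and 100 uM tamoxifen controls. Cells were exposed in complete culture medium for 40 hr at 37 °C before detection.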

[9] = Cell Viability - HepG2 (AID 433; calls by dose curve;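 further: potency means the concentration at half of the fitted maximal effect; potency for ATP loss meaning cytotoxicity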); details: qHTS
Summary of the method: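 HepG2 hepatocellular carcinoma cells (1500/well) were treated with compounds for 40 h at 37 °C in complete medium; intracellular ATP was read by CellTiter-Glo luminescence. Data were normalized to DMSO and 100 uM tamoxifen, and AC50 came from Hill fits.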

[10] = Cell Viability - MRC5 (AID 434; calls by dose curve;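 further: potency means the concentration at half of the fitted maximal effect; potency reflects cytotoxicity seen as loss of intracellular ATP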); details: MRC5 lung fibroblast viability, qHTS
Summary of the method: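 AC50 values come from Hill-equation fits of intracellular ATP loss, measured by CellTiter-Glo luminescence. Normal lung fibroblasts (MRC5) had 40 hr compound treatment at 37 C, normalized between DMSO and 100 uM tamoxifen.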

[11] = Cell Viability - SK-N-SH (AID 435; calls by dose curve; further: potency means the concentration at half of the fitted maximal effect); details: SK-N-SH neuroblastoma cell viability qHTS
Summary of the method: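 SK-N-SH human neuroblastoma cells (1500/well) were exposed to compounds in complete medium for 40 h at 37 °C, and intracellular ATP was then measured by CellTiter-Glo luminescence. AC50 was taken from Hill fits, normalized to DMSO and 100 uM tamoxifen.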

[12] = Cell Viability - N2a (AID 540; active means well fitted curve in the direction sought with a large enough effect; an effect the other way counts as inactive or inconclusive; further: nearly all actives have a fitted effect of over 45% in size; further: potency means the concentration at half of the fitted maximal effect;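 on activity change, negative = cytotoxicity: plate controls were DMSO alone for no effect and tamoxifen control for full effect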); details: N2a mouse neuroblastoma cell viability; activity change, negative = cytotoxicity: at 92.2 µM (top of the series)
Summary of the method: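 CellTiter-Glo ATP luminescence, read 20 min after reagent at room temperature, reported viability following 40 h compound treatment at 37 °C. N2a mouse neuroblastoma cells seeded 1500/well; Hill equation gave AC50.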

[13] = Cell Viability - NIH 3T3 (AID 541; active means well fitted curve in the direction sought with a large enough effect; an effect the other way counts as inactive or inconclusive;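 further: plate controls were DMSO alone for no effect and tamoxifen positive control for full effect; nearly all actives have a fitted effect of over 25% in size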); details: NIH 3T3 cell viability, qHTS; activity change, negative = cytotoxicity: at 92.2 µM (top of the series)
Summary of the method: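 Intracellular ATP (CellTiter-Glo luminescence, 20 min at room temperature) measured after 40 hr compound exposure at 37 °C of 1000 NIH 3T3 mouse fibroblasts/well in complete medium; AC50 derived by Hill-equation modelling of qHTS concentration-response curves.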

[14] = Cell Viability - HUV-EC-C (AID 542; active means well fitted curve in the direction sought with a large enough effect; an effect the other way counts as inactive or inconclusive; further: on the % scale 0 is the no-effect control and ±100 the full control effect; nearly all actives have a fitted effect of over 35% in size)
Summary of the method: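 CellTiter-Glo luminescence measured ATP loss in HUV-EC-C cells (1000/well) after 40 hr compound exposure at 37 °C, in complete culture medium. Concentration-response data were Hill-fitted to give AC50.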

[15] = Cell Viability - H-4-II-E (AID 543; active means well fitted curve in the direction sought with a large enough effect; an effect the other way counts as inactive or inconclusive; further: nearly all actives have a fitted effect of over 35% in size; further: potency means the concentration at half of the fitted maximal effect)
Summary of the method: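 CellTiter-Glo luminescence (intracellular ATP) measured after 40 h compound exposure at 37 °C in H-4-II-E rat hepatoma cells seeded at 1500/well. Values are AC50s fitted with the standard Hill equation.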

[16] = Cell Viability - SH-SY5Y (AID 544; active means well fitted curve in the direction sought with a large enough effect; an effect the other way counts as inactive or inconclusive; further: nearly all actives have a fitted effect of over 55% in size; further: potency means the concentration at half of the fitted maximal effect;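 on viability change, negative = cytotoxic: 0% = DMSO alone and -100% = 100 µM tamoxifen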); details: SH-SY5Y neuroblastoma cell viability; viability change, negative = cytotoxic: at 92.2 µM (top of the series)
Summary of the method: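 Cytotoxicity measured via ATP-dependent luciferase luminescence (CellTiter-Glo) following 40 h, 37 °C exposure of 1500 SH-SY5Y cells per well. Concentration-response data were fitted with the standard Hill equation to give AC50.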

[17] = Cell Viability - Renal Proximal Tubule (AID 545; active means well fitted curve in the direction sought with a large enough effect; an effect the other way counts as inactive or inconclusive; further: nearly all actives have a fitted effect of over 40% in size; further: potency means the concentration at half of the fitted maximal effect;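 on activity change, negative = cytotoxicity: 0% = DMSO only and -100% = 100 µM tamoxifen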)
Summary of the method: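 Primary rat renal proximal tubule cells (1000/well) were treated with compounds for 40 hr at 37 °C in complete medium. Intracellular ATP was measured by CellTiter-Glo luminescence, and AC50 values came from Hill-equation fits of concentration-response data.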

[18] = Cell Viability - Jurkat (AID 426;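 active means dose-dependent loss of cell ATP signal giving a full or clear fitted curve, ranked by lower potency value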;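 further: potency means the concentration at half of the fitted maximal effect; cells exposed to compound for 40 hours at 37 °C before ATP read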); details: qHTS
Summary of the method: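 Cytotoxicity taken as drop in cellular ATP (CellTiter-Glo luminescence, 20 min room temperature) after 40 hr, 37C treatment of 5000 Jurkat Clone E6-1 cells per well; concentration-response fitted with Hill equation for AC50.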

[19] = molecular target: Glucocorticoid receptor (Homo sapiens) (UniProt P04150); assay: GR-GFP Redistribution (AID 450;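 active means compounds whose dose series gives a full or clear partial fitted curve of increased nuclear translocation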; further: potency means the concentration at half of the fitted maximal effect); details: U2OS GR-GFP nuclear translocation, laser cytometry, 2 h

Clc1ccccc1C(c1ccccc1)(c1ccccc1)n1ccnc1
inactive: outcome [1] | Potency [2] > 46 µM and > 20.6 µM | outcome [3]

CN(C)CCCN1c2ccccc2CCc2ccc(Cl)cc21
inactive: outcome [1] | Potency [2] > 46 µM and > 20.6 µM | outcome [3]
active: Potency [4] 20 µM and 5.01 µM and 15.8 µM | activity change, negative = inhibition ([5]; at 17.2 µM (top of the series)) -83%

CCOC(=O)Nc1ccc(NCc2ccc(F)cc2)nc1N
inactive: outcome [6] | activity change, negative = inhibition ([5]; at 38 µM (top of the series)) -3.88% | outcome [1] | Potency [2] > 46 µM | outcome [3]

CC(C)NCC(O)c1ccc(O)c(O)c1 (stereo unspecified)
inactive: Potency [7] > 92 µM | Potency [8] > 92 µM | Potency [9] > 92 µM | Potency [10] > 92 µM | Potency [11] > 92 µM | outcome [3] | activity change, negative = cytotoxicity [12] 0.719% | Potency [13] | outcome [14] | Potency [15] | Potency [16] | Potency [17]

Cc1ccc(-c2cc(C(F)(F)F)nn2-c2ccc(S(N)(=O)=O)cc2)cc1
active: activity change, negative = cytotoxicity [13] -132%
inactive: Potency [7] > 92 µM | Potency [18] > 92 µM | Potency [8] > 92 µM | Potency [9] > 92 µM | Potency [10] > 92 µM | Potency [11] > 92 µM | outcome [3] | activity change, negative = cytotoxicity [12] -43.6% | outcome [14]

O=C(c1ccc(F)cc1)C1CCN(CCn2c(=O)[nH]c3ccccc3c2=O)CC1
inactive: outcome [6] | activity change, negative = inhibition ([5]; at 17.2 µM (top of the series)) -11.4% and -13.2% | outcome [1] | Potency [2] > 46 µM and > 20.6 µM | outcome [3]

CNCCCC12CCC(c3ccccc31)c1ccccc12
inactive: outcome [6] | outcome [1] | Potency [2] > 46 µM and > 20.6 µM | outcome [3]

O=C(C1CCCCC1)N1CC(=O)N2CCc3ccccc3C2C1 (stereo unspecified)
inactive: outcome [6] | activity change, negative = inhibition ([5]; at 17.2 µM (top of the series)) -4.85% and -1.54% | outcome [1] | Potency [19] > 20.6 µM

CN1CCN2c3ccccc3Cc3ccccc3C2C1 (stereo unspecified)
inactive: outcome [6] | outcome [1] | Potency [19] > 20.6 µM

CC(C)Cc1ccc(C(C)C(=O)O)cc1 (stereo unspecified)
inactive: outcome [6] | activity change, negative = inhibition ([5]; at 17.2 µM (top of the series)) -15% | outcome [1] | Potency [19] > 20.6 µM

OCCN1CCN(CCCN2c3ccccc3Sc3ccc(C(F)(F)F)cc32)CC1
inactive: outcome [6] | outcome [1] | Potency [2] > 46 µM and > 20.6 µM | outcome [3]

CCCNCC(O)COc1ccccc1C(=O)CCc1ccccc1 (stereo unspecified)
inactive: outcome [6] | outcome [1]

COc1ccc(C2CNC(=O)C2)cc1OC1CCCC1 (stereo unspecified)
inactive: outcome [6] | activity change, negative = inhibition ([5]; at 17.2 µM (top of the series)) -22.4% | outcome [1]

COc1cc2c(c(OC)c1OC)-c1ccc(OC)c(=O)cc1[C@@H](NC(C)=O)CC2
active: Potency [18] 2.81 nM and 1.63 nM | Potency [11] 9.09 nM and 5.26 nM | Potency [12] 0.01 µM | Potency [15] 0.126 µM | Potency [16] 5.01 nM and 3.98 nM | Potency [17] 25.1 nM and 20 nM
inactive: Potency [7] > 92 µM | Potency [8] > 92 µM | Potency [9] > 92 µM | Potency [10] > 92 µM | outcome [3] | Potency [13] | outcome [14]

COc1cc2nc(N3CCN(C(=O)C4COc5ccccc5O4)CC3)nc(N)c2cc1OC (stereo unspecified)
inactive: outcome [6] | outcome [1]

Cc1ccc(C(=O)Nc2ccc(S(=O)(=O)O)c3cc(S(=O)(=O)O)cc(S(=O)(=O)O)c23)cc1NC(=O)c1cccc(NC(=O)Nc2cccc(C(=O)Nc3cc(C(=O)Nc4ccc(S(=O)(=O)O)c5cc(S(=O)(=O)O)cc(S(=O)(=O)O)c45)ccc3C)c2)c1
inactive: outcome [6] | activity change, negative = inhibition ([5]; at 38 µM (top of the series)) -19.8% | Potency [2] > 46 µM | outcome [3]

CC(C)NCC(O)COc1ccc(CCOCC2CC2)cc1 (stereo unspecified)
inactive: outcome [6] | outcome [1]

CN(C)CCOC(c1ccccc1)c1ccccc1
inactive: outcome [6] | outcome [1] | outcome [3]

NC(CO)C(=O)NNCc1ccc(O)c(O)c1O (stereo unspecified)
inactive: outcome [6] | activity change, negative = inhibition ([5]; at 17.2 µM (top of the series)) 13.6% | outcome [1]

OCCN(CCO)c1nc(N2CCCCC2)c2nc(N(CCO)CCO)nc(N3CCCCC3)c2n1
inactive: activity change, negative = inhibition ([5]; at 17.2 µM (top of the series)) 7.02% and -24.7% | activity change, negative = inhibition ([5]; at 38 µM (top of the series)) -0.6% | outcome [1] | outcome [3]

NC(=O)NO
inactive: outcome [6] | activity change, negative = inhibition ([5]; at 38 µM (top of the series)) 9.2% | outcome [1] | Potency [2] > 46 µM | outcome [3]

COc1ccccc1N1CCN(CC(O)COc2cccc3ccccc23)CC1 (stereo unspecified)
inactive: outcome [6] | activity change, negative = inhibition ([5]; at 17.2 µM (top of the series)) 9.92% | outcome [1] | Potency [19] > 20.6 µM

CN(C)C(=N)N=C(N)N
inactive: outcome [6] | activity change, negative = inhibition ([5]; at 17.2 µM (top of the series)) -11.6% | outcome [1] | Potency [19] > 20.6 µM | Potency [2] > 20.6 µM | outcome [3]

CN1CCN(C2=Nc3cc(Cl)ccc3Nc3ccccc32)CC1
inactive: outcome [6] | outcome [1] | Potency [2] > 46 µM and > 20.6 µM | outcome [3]
active: activity change, negative = inhibition ([5]; at 38 µM (top of the series)) -49.7%

CCOC(=O)C(C)(C)Oc1ccc(Cl)cc1
inactive: outcome [6] | activity change, negative = inhibition ([5]; at 38 µM (top of the series)) -4.66% | outcome [1] | Potency [2] > 46 µM | outcome [3]

COc1cc2nc(N3CCN(C(=O)c4ccco4)CC3)nc(N)c2cc1OC
inactive: Potency [4] | outcome [1] | outcome [3]

COC(=O)Nc1nc2ccc(C(=O)c3cccs3)cc2[nH]1
active: Potency [4] 5.01 µM and 1.58 µM and 794 nM | activity change, negative = inhibition ([5]; at 17.2 µM (top of the series)) -68.4%
inactive: outcome [1] | Potency [2] > 46 µM and > 20.6 µM | outcome [3]

CN(Cc1cnc2nc(N)nc(N)c2n1)c1ccc(C(=O)N[C@@H](CCC(=O)O)C(=O)O)cc1
inactive: Potency [4] | outcome [3]

CN(C)C(=O)C(CCN1CCC(O)(c2ccc(Cl)cc2)CC1)(c1ccccc1)c1ccccc1
inactive: outcome [6] | activity change, negative = inhibition ([5]; at 17.2 µM (top of the series)) -23.1% | activity change, negative = inhibition ([5]; at 38 µM (top of the series)) -13.2% | outcome [1] | Potency [2] > 46 µM and > 20.6 µM | outcome [3]
